According to PubChem BioAssay (NCATS):
Results filed as inconclusive are left out. Entries that show only a call come without a potency. Calls of active or inactive are those of the source. Calls follow the shape of the dose curve; as a rule, active = well fitted inhibition curve with a large enough effect; inconclusive = small, poorly fitted or top-dose-only effect; inactive = no such curve, though single readings can be large or run the other way.

system: Zika virus NS2B-NS3 protease (linked construct); assay: Primary screen NINDS Rhodamine qHTS for Zika virus inhibitors (AID 1347160); details: purified NS2B-NS3 protease, Rhodamine110 substrate fluorescence; series mostly up to 57.1 µM; also: nearly all actives have a fitted effect of over 55% in size
Summary of the method: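 Percent inhibition, normalized to uninhibited and enzyme-free controls, is fitted to a 4-parameter Hill equation. Fluorescence change comes from a 15-min cleavage of 1.5 microM bis-peptide Rhodamine110 substrate by 25 nM linked NS2B-NS3 at room temperature.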
Potency is read from the fitted curve at half-maximal effect.

SMILES	Potency
C/C=C(/C)C(=O)O[C@H]1C=C(CO)C(=O)[C@H](OC(=O)/C(C)=C/CO)[C@H]1C(C)C	inactive
C/C=C(\C)C(=O)OC1C=C(C)CC(OC(=O)c2ccc(O)cc2)C2C1(C)CCC2(O)C(C)C (centres undefined)	inactive
C=C1CCN([C@H](C)[C@](O)(Cn2cncn2)c2ccc(F)cc2F)CC1	inactive
Cn1c(SCC(=O)N2CCC[C@H]2C(=O)Nc2ccccc2-c2ccccc2)nc2ccccc21	inactive
CC(F)(F)CN1CCOc2c(nn(-c3ccccc3Cl)c2-c2ccc(Cl)cc2)C1=O	inactive
Cc1sc2c(c1C)C(c1ccc(Cl)cc1)=N[C@H](CC(=O)NCCCCNC(=O)COc1cccc3c1C(=O)N([C@H]1CCC(=O)NC1=O)C3=O)c1nnc(C)n1-2	inactive
O=C(COc1ccc2ccccc2c1Br)Nc1cccnc1	inactive
COc1ccc(NC(=O)C2C[C@H](C)CC[C@H]2C(C)C)cc1 (some centres undefined)	inactive
CC(=O)C1(C)CCC2C3C=C(C)C4=CC(=O)CCC4(C)C3CCC21C (centres undefined)	inactive
O=C(NCc1cccs1)c1cc2nc(-c3ccco3)cc(C(F)(F)Cl)n2n1	inactive
C/C=C/[C@@H]1C=C[C@@H]2C[C@H](C)CC[C@H]2[C@]1(C)/C(O)=C1/C(=O)[C@@H](CO)N(C)C1=O	inactive
C=CC(=O)Nc1cccc(Nc2nc(Nc3ccc(OCCOC)cc3)ncc2F)c1	inactive
CC(C)c1noc(C2CCN(c3ncnc(Nc4ccc(S(C)(=O)=O)cc4F)c3[N+](=O)[O-])CC2)n1	inactive
Cc1ccc(C)c(NC(=O)[C@@H]2CCCN2S(=O)(=O)c2cccc3cccnc23)c1	inactive
CC(C)c1ccccc1OC(=O)NCCc1ccc2ccccc2c1	inactive
CC(C)Nc1nc(Nc2ccccc2)nc(-c2ccccc2)n1	inactive
Clc1ccc(Nc2nc3ccccc3c3nc(C4CCCCC4)[nH]c23)cc1Cl	inactive
Cc1nnc(C[C@@H]2C=C(c3ccc(Cl)cc3)c3ccccc3-n3c(C)nnc32)o1	inactive
COc1cc(/C=C2\CC[C@H]3COC[C@@H](c4cc(F)c(F)c(F)c4)N3C2=O)ccc1-n1cnc(C)c1	inactive
COc1c(CCC(=O)O)cccc1O[C@@H]1O[C@H](CO)[C@@H](O)[C@H](O)[C@H]1O	inactive

SMILES	Potency
CC1=C(c2ccc(NC(=O)c3c(F)cccc3F)cc2)CN(c2nccs2)CC1	inactive
CC[C@H](C(=O)Nc1ccccc1N1CCCC1)c1ccccc1	inactive
C/C(=N\N=C(N)N)c1cc(NC(=O)CCCCCCCCC(=O)Nc2cc(/C(C)=N/N=C(N)N)cc(/C(C)=N/N=C(N)N)c2)cc(/C(C)=N/N=C(N)N)c1	inactive
O=c1[nH]c2cccc(N3CCN(Cc4ccc(-c5ccccc5)cc4)CC3)c2o1	inactive
O=C1C(Cc2ccc(O)cc2)N2C(=O)CCN(C(=O)NCc3ccccc3)C2CN1Cc1cccc2ccccc12 (centres undefined)	inactive
CN1c2c(nc(N)[nH]c2=O)NC[C@@H]1CNc1ccc(C(=O)N[C@@H](CCC(=O)O)C(=O)O)cc1	inactive
COc1cc2ncnc(Nc3cccc(I)c3)c2cc1OC	inactive
CC(=O)OC1[C@H]2[C@@H](C[C@@H](C)[C@@H]3C=CC(=O)[C@@]13C)OC(=O)[C@@H]2C (some centres undefined)	inactive
O=C(Nc1ncc([N+](=O)[O-])s1)c1ccccc1O	22.4 µM (active)
COc1ccc(-n2c(SCCCN3C(=O)c4cccc5cccc(c45)C3=O)nnc2-c2ccncc2)cc1	inactive
CC(=O)NCc1cccc(OC[C@@H](O)CNCCc2ccc(NS(=O)(=O)c3ccccc3)cc2)c1	inactive
COC(=O)c1ccnc(-c2cc(C(=O)Nc3ccc(C4(N)CC4)cc3)ccn2)c1	inactive
Cc1c[nH]c2ncnc(N3CCC(CN)(C(=O)Nc4cccc(OC(=O)N(C)C)c4)CC3)c12	inactive
CN(C)CCOC(C)(c1ccccc1)c1ccc(Cl)cc1 (centres undefined)	inactive
COc1cc(O)c2c(c1)/C=C/C[C@H](O)[C@H](O)C(=O)/C=C\C[C@H](C)OC2=O	inactive
Cc1nc(NC(=O)N2CCC[C@H]2C(N)=O)sc1-c1ccnc(C(C)(C)C(F)(F)F)c1	inactive
O=C(Nc1ccccc1Br)NC1CCN(c2ccc(C(F)(F)F)cn2)C1 (centres undefined)	inactive
COc1cc(-n2cnc3cc(-c4ccc(Cl)cc4)sc3c2=O)ccc1OCCN1CCCC1	inactive
O=C(NS(=O)(=O)c1ccc(Br)s1)c1ccc(Cl)cc1Cl	inactive
